# Out of some 31,000 sequences screened, about 1,400 (4.5%) were called active. Many of the other results were omitted from the sample, so actives are more common in it than they were. Unmarked numbers belong to inactive results.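 The calls were made as follows: active = median seed-adjusted z-score above 1 or below -1; inactive = the rest.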
# Test: Novel Modifiers of Survival Motor Neuron (SMN) Protein: Gene Identification via Genome-wide siRNA Screen;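 also: luminescence tracks full-length SMN protein made from the SMN2 reporter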
# Details: HEK293T SMN2-luciferase reporter, siRNA knockdown, 72 h; actives lie on both sides
# Procedure, shortened: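 HEK293T cells stably expressing an SMN2 splicing/cDNA-luciferase reporter were reverse-transfected with a druggable-genome siRNA library and read by luminescence at 72 hours; hits defined by MAD score above 1.0 or below -1.0.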
row,Sequence,median seed-adjusted z-score
1,CCAGCACGUUGGAAGACCATT against ZNF808,0.138
2,CGAGAGUUACUUACAAGAATT against RAN,-3.09 (active)
3,GUUUUGACCCUAUAGUUUATT against P2RY5,0.0278
4,CAGAAGUUCUCAGACCUAATT against ZNF721,0.404
5,CCAUUGAUGGAGUCAGAUUTT against POLD2,0.97
6,GGUCUAAACUUGAUCCAAATT against CCAR1,-1.18 (active)
7,AAGUACAUAUAACCACUUATT against RAB14,-0.0567
8,GCGAGUGUGAGAAAACAUUTT against ZFP3,0
9,CACCUGUUCGUGUCCUUCATT against SCTR,-0.352
10,GCACGUACCGCUUCGAAAATT against SLC4A10,0.026
11,GGCACGGUUUUGGUCGAAATT against FREM2,0.143
12,GGCUCGAGAUUUAUACGAUTT against HECTD1,-0.0588
13,CAGUGUUAGUACUCGAUAATT against EXT2,-0.127
14,GCUGGGCCGAGUACCUUAATT against PDX1,0
15,GGCUGUGCAUAAACGAGAATT against GTF2E1,1.76 (active)
16,CCUGGAGCAUCGUAACAUUTT against F11,-0.0319
17,GAUUCUUCCCGGCAUCAUATT against GUCY1A3,0.187
18,CGAGCAUUCUCUCUUGAAATT against MED24,-2.3 (active)
19,CAAGCAUAUUAAUGAGGUUTT against DYRK1A,-1.3 (active)
20,CCUCGAUUGUCUUCCGGAATT against UBA7,2.41 (active)
21,GAAUCUCACAAUUAUGUAUTT against NCK2,-0.397
22,CCAACAUACUAGUCAAUAATT against EFTUD1,-1.39 (active)
23,CAUCAAUGGUCAUAAUGCATT against HNRNPA2B1,1.33 (active)

row,Sequence,median seed-adjusted z-score
1,GGAGCUACUUAAUCGGGAUTT against ANGEL1,-0.332
2,GGAAAGCUCUUCGUCUGGATT against IFIT5,0
3,GUCUAAAUCUCGUUCCAAATT against SRrp35,-0.0574
4,GCACUCGAGUAAUUAGCAATT against DOCK10,-0.201
5,GAAACGCAAGGGUACAGAATT against RUVBL2,-0.0764
6,CAAACGAGGUGAACGAUGATT against PYGO1,-1.23 (active)
7,CCUACUAUGAUGUUAGUAATT against SCGN,-0.0164
8,AAACAAUCCGAAAAUAUGATT against KLK13,0.452
9,GAGAUAUACGAGGAGAUUATT against TIGD1,0.224
10,CCCUUAGACUCUAAGCCCATT against HSD17B14,0.386
11,GCUCAACUCUCAUUCGGCATT against ZNF550,0.131
12,GAGCUUCACUCAAAAAUCATT against ZNF160,-0.454
13,GGUUGGAUGCUAUAUACCATT against ROS1,-0.0561
14,AGACCUCCUACGACAUUAATT against BOC,-0.0192
15,GAAUUCACCAUUCAAGUAATT against SCYL3,0.665
16,CAAAAGGACAAAUCAACGATT against DDAH1,0.138
17,CACUGAAUGUGAGAGCUGUTT against HRC,1.06 (active)
18,CAGGUCGACUGAUAGAUCATT against DDX42,-2.13 (active)
19,GCAUGUCCCGAAAACAAGATT against KLF7,0.393
20,GGAAUAUGCAUAUCAUGGATT against LNPEP,-0.386
21,GCAAGUCGUGAAACUAUAATT against YEATS4,0.905
22,GGGCUGGAAUUACUAUGGATT against CCNH,-0.659
23,CCUUGCCUCUAUGAGAUCATT against CHCHD2,0.0884

row,Sequence,median seed-adjusted z-score
1,GCCUUCUUCUUAUGCAAGATT against ACTL6B,0.0703
2,GCAGAAUACAAGAGCUUGATT against EID2,-1.04 (active)
3,GGUUGAUGCAGACAACAAATT against LGTN,0.491
4,GCUUGUUCCUUCAAUUAAATT against ZNF41,0.342
5,GCUCAAAUUGUUUUGCGUUTT against AKR1D1,0.211
6,GGACCAGAGAGACUUCAUUTT against ASTL,0.722
7,CGGCUUUUAUGGACGAGUUTT against STX3,0.686
8,GGAAACUCUGUUUACGUUATT against BTAF1,-1.19 (active)
9,ACCUCGGACUGGUACAUGATT against SLC38A3,-0.177
10,CCUAUGAUAUGGUUCCAGATT against COX5A,-0.348
11,CUUCAGUACCUUAUCAUUATT against ST6GALNAC5,-0.0321
12,GGAACACUCAUGACUGUAATT against ZNF426,0.2
13,GCCUCAUGUAAAACCCUAUTT against MYLK,0.0226
14,GGUCUGGAGAAGGUGCAUATT against ANGPTL4,1.37 (active)
15,UCAUGUAUGUGGGAGCCAATT against SNCG,-0.169
16,GACUGUCGCUGGUUGGAGATT against ACPT,-0.114
17,GAAGAUGUAUGGAAUUCUUTT against DARC,0.0814
18,GGAAUGGAAUGAUCGGUGATT against GRIN2A,0.025
19,GGAAGAACUUUCUCGGUAATT against TIMP2,0.0444
20,GGAACAUUUUUGACGGAUUTT against SCN8A,0
21,GCAUCGUCACUGUCAUGAATT against ITPR3,-1.28 (active)
22,GAGACUGCACAACACGAUATT against TMEM11,-0.00121
23,UCGUGGACCUGGUCUGUUATT against OGDHL,-0.0878

# — PubChem BioAssay AID1347426 (Functional Genomics Laboratory (NCATS/FGL), 2020)
